Compounds with a hit are over-represented: about 19% of the library has one in this group of screens.
HT1080 IDH1KD tx: kills HT-1080 cells with IDH1 knockdown; HT-1080 IDH1 knockdown viability, ATP luminescence, 48 h; Potency, µM (series often up to 46.1 µM), without a hit: top-dose activity, negative = toxicity, usual class: cytotoxic; 360,000 compounds, 2% hits; AID 686971;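 note: 0% = DMSO wells and -100% = cell-free medium wells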
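Using the IDH1-knockdown HT-1080 line run in the same batch and compound series as the NT line, viability after 48 h at 37 °C was determined by CellTiter-Glo luminescence and expressed as % activity.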
KB-3-1 tox: KB-3-1 parental cell cytotoxicity. AID 1347075. Potency, µM (top dose mostly 46.1 µM), hits mostly cytotoxic. 400,000 compounds, 1.4% hits. KB-3-1 viability, CellTiter-Glo ATP luminescence, 72 h; note: nearly all actives have a fitted effect of over 60% in size
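Parental KB-3-1 adenocarcinoma cells in phenol-red-free DMEM with 10% FBS were pin-treated with compounds at several concentrations, incubated 72 h at 37 °C, and viability read by CellTiter-Glo luminescence; concentration-effect curves were fitted after normalization.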
TDP1 cell noCPT: qHTS for Inhibitors of human tyrosyl-DNA phosphodiesterase 1 (TDP1): qHTS in cells in absence of CPT; 420,000 compounds, 15% hits; Potency, µM (doses to about 46.2 µM), for the others: top-dose activity change, negative = growth inhibition, most hits filed as inhibitors; DT40 Tdp1-/- hTDP1 cells, no CPT, ATP luminescence, 48 h; note: nearly all actives have a fitted effect of over 55% in size
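Growth of hTDP1-complemented DT40 Tdp1-knockout cells is measured by ATP luminescence after at least 48 hr compound exposure at 37 °C, with DMSO substituting for the 20 nM CPT used in the parallel screen.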
HT1080-NT tox: kills 2HG-producing HT-1080-NT fibrosarcoma cells; HT-1080-NT fibrosarcoma viability, CellTiter-Glo ATP luminescence, 48 h; Potency, µM (series often up to 46.1 µM), inactives show at the highest dose activity, negative = less viability, actives largely listed as cytotoxic; 360,000 compounds, 1.6% hits;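 note: NT is the 2HG producing partner of a matched IDH1 knockdown line; 0% = DMSO-treated cells and -100% = media-only wells without cells; nearly all actives have a fitted effect of over 55% in size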
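HT-1080-NT; 750 cells/well; 5% FBS RPMI; 48 h compound, 37 degrees C; CellTiter-Glo luminescence; curve fitting and curve-class assignment.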
TDP1 cell CPT: DT40-hTDP1 cell growth loss with CPT. chicken DT40 Tdp1-/-;hTDP1 cells + 20 nM CPT, ATP luminescence, 48 h. Potency, µM (highest dose often 46.2 µM), inactives show at the highest dose activity change, negative = growth inhibition, actives largely listed as inhibitors. 420,000 compounds, 12% hits. AID 686979; note: nearly all actives have a fitted effect of over 55% in size
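Chicken DT40 Tdp1-/- cells stably complemented with human TDP1 were seeded at 400 cells/well in medium containing 20 nM camptothecin, exposed to pin-transferred compounds, and grown at 37 °C for at least 48 hr. Viability was read as ATP luminescence.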
KB-V1 MDR tox: kills drug-selected multidrug resistant KB-V1 cells | KB-V1 MDR cells viability, CellTiter-Glo, 72 h | Potency, µM (series often up to 46.1 µM), hits mostly cytotoxic | 400,000 compounds, 3.4% hits; note: nearly all actives have a fitted effect of over 60% in size
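Cells of the MDR subline KB-V1 are plated, dosed with compound at multiple concentrations, and incubated 72 h at 37 degrees C; CellTiter-Glo is then added and luminescence read after 10 min.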
An asterisk follows results filed as active; i = inactive; ? = inconclusive; nt = no result shown; [ ] = remark or other dose. Calls come from the whole dose curve; as a rule, active = well fitted curve in the direction sought with a large enough effect; inconclusive = small, poorly fitted or top-dose-only effect, or another doubt; inactive = no such curve, though single readings can be large; an effect the other way counts as inactive or inconclusive. Unless noted, % is set by controls: 0 for no effect and ±100 for the full control effect; potency is the fitted concentration of half-maximal effect.

SMILES	HT1080 IDH1KD tx	KB-3-1 tox	TDP1 cell noCPT	HT1080-NT tox	TDP1 cell CPT	KB-V1 MDR tox
CN1C(=O)Cc2cc(S(=O)(=O)NCc3ccccc3Cl)ccc21	nt	i	?	nt	?	i
CN(CC(=O)Nc1ccc(N2CCOCC2)cc1)C(=O)c1cc(F)c(F)cc1Cl	15%	i	-8%	18%	8%	i
O=C(NC[C@@H]1CCCN2CCCC[C@H]12)c1cnn(-c2nccc(-c3ccco3)n2)c1C1CC1	nt	nt	-4%	nt	4%[9.04 µM]	nt
O=C(Cn1c(=O)n(Cc2nc(-c3ccccc3)no2)c(=O)c2ccccc21)Nc1cccc(Cl)c1	nt	i	?	nt	?	i
COc1cccc(CNc2ccc3c(c2)CCC3)c1	-1%	i	-14%	5%	-11%	i
COc1ccc(CNC(=O)CCCN2C(=O)COc3ccc(C)cc32)cc1	nt	i	-19%	nt	?	i
COc1ccc(NC(=O)C2Cc3c(-c4ccc5c(c4)OCO5)ccnc3O2)cc1 (stereo unspecified)	?	9.2µM*	8.2µM*	?	5.2µM*	?
CC(C)c1ccc(C(=O)CC2(O)C(=O)N(CN3CCOCC3)c3ccccc32)cc1 (stereo unspecified)	-7%	i	-29%	2%	?	i
COCC(C)n1c(SCc2nc(N)nc(Nc3ccccc3C)n2)nc2ccccc2c1=O (stereo unspecified)	-5%	i	?	-7%	16µM*	i
Cc1csc(N/N=C/c2ccc(O)c([N+](=O)[O-])c2)n1	2%	i	26µM*	8%	18µM*	?
Cc1c(C(=O)NCC2COc3ccccc3O2)oc2ccc(S(=O)(=O)N3CCOCC3)cc12 (stereo unspecified)	9%	?	?	10%	?	2.3µM*
CCN1CCCC1CNC(=O)C(=O)NC(C)c1ccccc1 (stereo unspecified)	-2%	i	17%	10%	0%	i
CCOC(=O)c1cccc(Nc2cc(-c3ccccc3)ncn2)c1	nt	i	15µM*	nt	15µM*	i
COc1ccc(CNC(=O)Nc2cccc(C(F)(F)F)c2)cc1OC	-7%	i	9.2µM*	1%	?	i
O=C(NCC1OCCc2ccccc21)c1ccc(NC(=O)c2cccc(Br)c2)cc1 (stereo unspecified)	3%	i	7.3µM*	2%	7.3µM*	2.6µM*
Cc1ccc(NC(=O)CCN2C(=O)c3ccccc3Sc3ncccc32)c(Cl)c1	nt	nt	18µM*	nt	18µM*	nt
O=C(NCC1OCCc2ccccc21)c1cc(COc2c(F)cccc2F)on1 (stereo unspecified)	-9%	i	16µM*	-10%	-9%	i
O=C(CSc1nnc(-c2ccc(Cl)cc2)n1Cc1ccco1)Nc1ccc2c(c1)OCCO2	?	i	?	-23%	?	4.1µM*
CN1CCN(c2ccc(CNC(=O)C3Cc4c(-c5cccc(F)c5)ccnc4O3)cc2)CC1 (stereo unspecified)	?	i	21µM*	?	?	i
COc1ccc(CN(Cc2ccco2)C(=O)c2ccccc2F)cc1	nt	nt	16µM*	nt	16µM*	nt
Cc1nc(NC(=O)C(C)(C)C)sc1-c1csc(N)n1	-9%	i	23µM*	-7%	?	i
Cn1cc([N+](=O)[O-])c(C(=O)Nc2nccs2)n1	?	i	13%	?	4%	i
CCN(C(=O)CN1C(=O)NC(c2ccccc2)(c2ccc(C)c(C)c2)C1=O)C1CCCCC1 (stereo unspecified)	?	?	?	?	16µM*	i
COCCCN1C(=O)C(CC(=O)NCc2cccc3ccccc23)CC(C(=O)N2CCOCC2)=C1C (stereo unspecified)	20%	i	3%	18%	12%	i
Cc1ccc2c(c1)C1CN(C)CCC1N2S(=O)(=O)c1ccc(C#N)cc1 (stereo unspecified)	-13%	i	-26%	-11%	-14%	i
SMILES	HT1080 IDH1KD tx	KB-3-1 tox	TDP1 cell noCPT	HT1080-NT tox	TDP1 cell CPT	KB-V1 MDR tox
COc1ccc(CCNc2ncnc3onc(C)c23)c(OC)c1	nt	?	0.52µM*	nt	1.2µM*	i
CNc1ncc(-c2nnnn2-c2ccccc2)c(-c2ccccc2)n1	-18%	i	?	-2%	?	21µM*
COc1ccc(C2=NN(C)C(=NCc3ccccc3)SC2)cc1	0%	?	?	-11%	-28%	23µM*
O=C(NC(C(=O)c1ccccc1)c1ccccc1)c1ccccc1 (stereo unspecified)	-8%	?	?	-10%	0%	i
COc1ccc(NC(=O)c2c(NC(=O)CNCC(C)C)sc3c2CCC3)c(OC)c1	?	?	6.5µM*	-10%	4.1µM*	i
CCc1ccc(C2CC(c3cccc(OC)c3)n3nc(N)nc3N2)cc1 (stereo unspecified)	13%	i	?	13%	?	i
COc1cc(OC)cc(-c2nnc(Nc3nc4c(F)cccc4s3)o2)c1	3%	i	?	5%	21µM*	i
COc1cc2c(cc1OC)C1C(=O)c3c(O)cc4c(c3OC1CO2)C=CC(C)(C)O4 (stereo unspecified)	nt	nt	0.41µM*	nt	0.65µM*	nt
Cc1c(C(=O)N2CCCC(C)C2)sc2ncnc(NCCN3CCCCC3)c12 (stereo unspecified)	nt	nt	-24%	nt	-2%[9.04 µM]	nt
Cn1cc(-c2nnnn2-c2ccc(Cl)cc2)c(C(F)(F)F)n1	-1%	i	?	1%	?	i
Cc1cc(C(=O)OC(C(=O)Nc2cccc(C(F)(F)F)c2)c2ccccc2)c(C)o1 (stereo unspecified)	?	i	21µM*	?	?	?
CCCCCCCCCCCCCCCCCCNC(=O)OC1CCN(C(=O)OC[C@H](COC(=O)N(Cc2cccc[n+]2CC)C(=O)c2ccccc2OC)OC)CC1	nt	nt	12µM*	nt	12µM*	nt
COc1ccc(Cc2nc3ccc(C(=O)NCc4cc(C)no4)cc3o2)cc1	14%	i	-30%	3%	-21%	i
COc1ccccc1N1CCN(CC(O)COCCOc2ccc(Br)cc2)CC1 (stereo unspecified)	?	i	?	-27%	16µM*	?
COc1cc(OC)c(NC(=O)Nc2ccc3c(c2)N(C)C(=O)c2ccccc2S3)cc1Cl	nt	nt	5.8µM*	nt	5.8µM*	nt

Assay outcomes as filed in PubChem BioAssay.
